Source: PubChem BioAssay
Most compounds without a hit are left out; they make up all but 2.5% or so of the library.
14-3-3 Bad PPI: disrupts binding of bovine 14-3-3 zeta to phospho-Bad peptide; P63103; TR-FRET 14-3-3zeta/Dy647-pBad peptide displacement, 1 h; inhibition, % at 21.7 µM; 0.71% of 220,000 active;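 active = inhibition above about 70%, limit read from the data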;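 note: 0% = full 14-3-3 plus peptide FRET controls and 100% = background without 14-3-3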
Target sequence (P63103 whole entry, looked up): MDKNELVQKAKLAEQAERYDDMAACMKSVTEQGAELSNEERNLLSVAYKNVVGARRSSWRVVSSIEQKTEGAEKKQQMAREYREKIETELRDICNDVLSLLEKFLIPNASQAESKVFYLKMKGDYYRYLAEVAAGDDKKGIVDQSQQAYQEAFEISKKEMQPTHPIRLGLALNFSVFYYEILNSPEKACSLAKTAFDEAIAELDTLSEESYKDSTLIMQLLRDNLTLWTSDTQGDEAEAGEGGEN
Bim-Mcl-1: human Bim-Mcl-1 interaction inhibition | Q07820 | inhibition, % at 10 µM | Bead-based flow cytometry, Bim peptide-Mcl-1 binding | 0.1% of 190,000 active; in the data active = inhibition above about 40%;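 note: 0% = no compound tracer wells and 100% = peptide blocker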
Target sequence (Q07820 whole entry, looked up): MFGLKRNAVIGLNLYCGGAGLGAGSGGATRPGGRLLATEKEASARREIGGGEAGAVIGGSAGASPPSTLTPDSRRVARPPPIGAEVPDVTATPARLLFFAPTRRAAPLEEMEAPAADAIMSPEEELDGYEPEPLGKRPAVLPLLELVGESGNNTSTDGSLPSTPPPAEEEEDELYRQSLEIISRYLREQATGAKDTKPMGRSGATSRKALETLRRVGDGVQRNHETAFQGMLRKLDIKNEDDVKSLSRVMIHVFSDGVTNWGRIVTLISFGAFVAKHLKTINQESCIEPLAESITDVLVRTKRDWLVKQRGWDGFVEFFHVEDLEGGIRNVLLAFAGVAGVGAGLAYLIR
Mcl1-Noxa inh: Mcl-1/Noxa interaction inhibition; Q07820; TR-FRET Mcl-1/Noxa peptide binding, 2 h; inhibition, % at 21.7 µM; 1.5% of 220,000 active; AID 1022;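 active = compounds that cut the protein-peptide binding signal by more than 50% relative to plate controls in a single-dose test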;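 note: His-tagged Mcl-1 with rhodamine Noxa BH3 peptide and terbium anti-His antibody; 0% = Mcl-1 plus Noxa peptide wells and 100% = peptide-only wells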
MCL1 BIM primary: MCL1-BIM-BH3 interaction inhibition (human); GST-MCL1 / FITC-Bim-BH3 fluorescence polarization; 0.68% of 320,000 active; AID 2057; inhibition, % at 10.9 µM;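 active = inhibition above the mean inhibition of all tested compounds plus 3 SD, set per campaign, cut at about 40% in these data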;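 note: 0% = DMSO wells and 100% = unlabeled Bim-BH3 peptide control; higher means more loss of mP so more displacement of Bim peptide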
Mcl1-Bid inh: Mcl-1/Bid interaction inhibition. Q07820. TR-FRET Mcl-1/Bid-Dy647 peptide binding, 1536-well. inhibition, % at 21.7 µM. 0.97% of 220,000 active. AID 1021;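 active = compounds that cut the binding signal by more than half at the single screening dose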;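 note: His-tagged Mcl-1 with europium anti-His antibody binding Bid BH3 peptide; 0% = Mcl-1 plus peptide wells and 100% = peptide-only wells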
The depositor's hits bear a star; . = not tested or not shown; [ ] = another dose, or the depositor's remark.

SMILES	14-3-3 Bad PPI	Bim-Mcl-1	Mcl1-Noxa inh	MCL1 BIM primary	Mcl1-Bid inh
COc1ccc(NC(=O)c2ccccc2)c([N+](=O)[O-])c1	-4	0	9	2	-3
Cc1cc(NC(=O)/C=C/c2ccccc2Cl)no1	0	-4	-40	-1	-35
CCC1c2ccc(C)n2CCN1C(=O)Nc1cc(Cl)ccc1OC (configuration not stated)	6	-8	-4	53*	-34
COc1ccc(/C=N/Nc2ncc(-c3ccccc3)cn2)c(OC)c1	16	-2	52*	-5	40
O=C(CC(Sc1ccc(Br)cc1)C(=O)O)c1ccc(F)cc1 (configuration not stated)	.	.	.	6	.
Cc1nc(C)c(C(=O)NCCC(c2ccccc2)c2ccccc2)o1	92*	-6	14	8	-22
Oc1cccc(NC(=S)Nc2ccccc2)c1	99*	.	23	4	-75
COc1ccc(Cl)cc1-n1c(C)cc(C(=O)O)c1C	-10	-170	0	-11	-73
CC1C2(C)OC(=N)C(C#N)(C(C)O2)C1(C#N)C#N (configuration not stated)	-11	.	19	48*	-51
COc1ccc2nc(Nc3nc(CSc4nc5ccccc5[nH]4)cc(=O)[nH]3)nc(C)c2c1	2	-4	-112	5	56*
O=C1CC(c2ccc(O)cc2)Oc2cc(O)cc(O)c21 (configuration not stated)	-2	0	10	6	33
CCOc1ccccc1C(=O)NC1CC2CCCC(C1)N2Cc1nnnn1Cc1ccco1 (configuration not stated)	8	-2	4	-11	-25
CCS(=O)(=O)N1CCN(c2ccc(C(=O)N3CCOCC3)cc2[N+](=O)[O-])CC1	6	.	16	-3	17
CCc1ccc(S(=O)(=O)/N=C2\C=C(Nc3cccc(C(=O)O)c3)C(=O)c3ccccc32)cc1	.	.	.	17	.
CC(=O)c1ccc(-n2c(CCC(=O)O)ccc2-c2cccs2)cc1	2	-4	69*	5	-28
O=C(COC(=O)C12CC3CC(CC(C3)C1)C2)Nc1ccc2[nH]c(=O)[nH]c2c1	.	.	.	-1	.
O=C(N1CCOCC1)N1CCC(c2nc(-c3ccc(S(=O)(=O)N4CCOCC4)cc3)no2)CC1	73*	-1	2	8	-13
O=C1ON=C(c2ccccc2)/C1=C/c1ccco1	-1	-4	14	-13	-50
CC(C)CNC(=O)C1Nc2ccccc2C2C=CCC12 (configuration not stated)	.	.	.	31	.
N#CC1(NC(=O)COC(=O)c2cc(O)c3ccccc3c2O)CCCCC1	.	.	.	40*	.
Cn1c(-c2ccc(Br)cc2)cnc1NCc1cccnc1	79*	-5	25	3	3
COc1cc(-c2nc3ccc4ccccc4c3c3c2CCC3)cc(OC)c1O	0	0	47	6	0
Cc1nc(C(=O)NCC(=O)c2ccccc2)c(C(F)(F)F)o1	1	.	11	7	5
S=c1[nH]nc(-c2ccncc2)n1/N=C/c1cn(-c2ccccc2)nc1-c1ccccc1	-2	.	18	-16	-6
COc1ccc(Cn2cnc([N+](=O)[O-])c2)cc1[N+](=O)[O-]	99*	.	2	6	0
SMILES	14-3-3 Bad PPI	Bim-Mcl-1	Mcl1-Noxa inh	MCL1 BIM primary	Mcl1-Bid inh
COc1ccc2c(c1)nc(SCC(C)O)n2C (configuration not stated)	3	-2	6	-2	-15
CCOc1ccc(Nc2c3ccccc3nc3ccccc23)cc1	2	.	53*	3	6
CCc1ccc2nc(SCC(=O)Nc3ccccc3N3CCOCC3)c(C#N)cc2c1	-5	.	-12	-6	11
COc1cc2[nH]c(=O)n(CCC(=O)N3CCN(Cc4ccccc4)CC3)c(=O)c2cc1OC	14	-4	3	-4	-5
Cc1ccc(C(=O)N2CCN(c3cccc(Cl)c3)CC2)cc1C	8	0	-5	-2	-28
COc1ccc2nc(C)cc(SCC(=O)NNC(=O)COc3cccc4ccccc34)c2c1	57	-1	1	-12	52*
CCCCC1=CC2=CC(=O)C(C)(OC(=O)CC)C(=O)C2=CN1CC(C)C (configuration not stated)	-1	.	-5	41*	-73
CC(=O)c1ccc(S(=O)(=O)Nc2ccc(-c3ccc4nnc(C)n4n3)cc2)cc1	-7	2	55*	26	-3
COc1cc(/C=C/C(=O)O)ccc1O	.	.	.	0	.
CCOc1ccccc1NC1=C(Cl)C(=O)N(c2ccc(OC)cc2)C1=O	-6	-2	7	8	-35
Cc1ccc(CNC(=O)c2ccc3nc4[nH]c5ccccc5c4nc3c2)cc1	37	0	15	.	68*
Cc1cc2nc(-c3ccc(NC(=O)C(C)C)cc3)oc2cc1C	24	-1	6	2	73*
O=C(COC(=O)c1ccccc1NC(=O)C1CC1)c1ccc2c(c1)OCCO2	71*	-3	-1	7	-14
OCC1(Cc2cccc(F)c2)CCN(Cc2ccc3cccc(F)c3n2)CC1	21	-3	8	3	-17
Cn1ncc(SCc2ccccc2)c(Cl)c1=O	4	.	14	7	-18
CCOC(=O)C1=C(c2ccccc2)NC(N)=NC1c1ccc(OCc2ccc(Cl)cc2)c(OC)c1 (configuration not stated)	94*	.	18	2	6
O=C(Nc1ccccc1[N+](=O)[O-])C1=C(O)CCn2c1nc1ccccc12	.	6	72*	17	24
COc1cc2cccc(OC)c(=O)c2c(O)c1OC	-14	-2	-2	7	-10
C/[N+]([O-])=C\CC(=O)c1ccc(-c2ccccc2)cc1	-5	-2	12	-4	-27
C=C(C)C(=O)Nc1cccc(C2=NOC3(C2)C[C@@H](C(N)=O)N(C(=O)c2ccc(OC)cc2)C3)c1 (some centres not stated)	40	.	69*	11	-130
O=C(NCc1ccco1)c1ccccc1Br	-5	-5	.	0	-15
CCCCCCCCCCCCCCCC[n+]1ccc(C(N)=O)cc1	79*[fluorescence artefact?]	0	47	-11	42
CC1CCN(C(=O)CCc2ccc(Oc3cc([N+](=O)[O-])cc([N+](=O)[O-])c3)cc2)CC1	-2	-6	11	14	9
COc1ccc(CCN2C(=O)C3C4CCC(C4=C(C)C)C3C2=O)cc1OC (configuration not stated)	2	-5	19	2	-11
CSC1=NSC2=NC(=O)/C(=C/c3coc4ccc(O)cc4c3=O)C(=N)N12	32	6	62*	32	-52
CCn1c(SCC(=O)Nc2ccc(-c3nc4ccc(C)cc4s3)cc2)nnc1-c1ccccc1	91*[fluorescence artefact?]	-5	66*	-1	66*
O=C(COC(=O)c1ccccc1Oc1ccccc1)NCc1ccco1	1	-3	52*	9	-26
O=[N+]([O-])c1cc([N+](=O)[O-])c2c(=Nc3ccccc3)n(-c3ccccc3)n(O)c2c1	-3	11	62*	8	-28
